High-throughput results deposited in PubChem by National Center for Advancing Translational Sciences (NCATS).
This is a sample that favours compounds with a hit; in the whole collection about 13% have one here.
Pf growth 48h – Primary qHTS for delayed death inhibitors of the malarial parasite plastid, 48 hour incubation. P. falciparum luciferase growth in erythrocytes, 48 h. Potency, µM (series often up to 28.7 µM), inactives show top-dose activity change, negative = inhibition, hits mostly inhibitors. 310,000 compounds, 5.9% hits. AID 504832, 2011; further: potency means the concentration at half of the fitted maximal effect
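First compound was added to culture medium, then infected red cells at 0.1% parasitemia and 2% hematocrit (final). After incubation at 37 C under 5% CO2, luciferase detection reagent was dispensed and light output recorded.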
HCMV inh – qHTS Assay for inhibitors of the human cytomegalovirus (HCMV). HFF cells, HCMV-luciferase reporter, 72 h; hits give low values. activity change, negative = inhibition, % at 57.5 µM. 410,000 compounds, 4.5% hits. AID 1259415, 2018; in the data active means activity change below about -60%; inconclusive means no clear call, values can overlap the other calls; inactive means above about -39%
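Human foreskin fibroblasts infected with luciferase-reporter HCMV at MOI 1 PFU/cell, compounds at two doses. Luciferase measured 72 h post infection; normalized to buffer-only basal and Salinomycin (10uM) controls.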
Pf growth 96h – Primary qHTS for delayed death inhibitors of the malarial parasite plastid, 96 hour incubation; Potency, µM (titrated, usually from 28.7 µM), inactives show at the top dose activity change, negative = inhibition, hits mostly inhibitors; P. falciparum luciferase reporter growth, 96 h; 320,000 compounds, 6.9% hits; further: potency means the concentration at half of the fitted maximal effect
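Parasite growth measured via integrated firefly luciferase reporter in P. falciparum. Infected erythrocytes at 2% hematocrit, 0.05% parasitemia final were treated 96 hours at 37 C under 5% CO2, and luminescence was read.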
HCV inhibitor – qHTS Assay for Inhibitors of Hepatitis C Virus (HCV); Huh7.5.1 HCVcc-Cre infection, luciferase reporter, 44 h; Potency, µM (series often up to 41.8 µM), without a hit: at the highest dose activity change, negative = inhibition, usual class: inhibitors; 340,000 compounds, 3.4% hits; AID 651820, 2012; further: potency means the concentration at half of the fitted maximal effect
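HCVcc-Cre virus at an moi near 0.5 was added right after compound to cells cultured 4 h from seeding (1,000 cells/well). Luciferase activity was determined 44 h later, 15 min after substrate addition at RT.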
The depositor's hits bear a star; u = inconclusive; x = no result shown; [ ] = another dose, or the depositor's remark. Unless noted, the call rests on the fitted dose curve; in most records, active means well fitted inhibition curve with a large enough effect; inconclusive means small, poorly fitted or top-dose-only effect, or another doubt; inactive means no such curve, though single readings can be large or run the other way. On the % scale 0 is the no-effect control and ±100 the full control effect.

SMILES	Pf growth 48h	HCMV inh	Pf growth 96h	HCV inhibitor
CN1CCc2c(sc3nc(NCCO)n(-c4cccc(Cl)c4)c(=O)c23)C1	x	-39.2	4.65µM*	4.3%
CCN(C(=O)COC(=O)c1cc(-c2ccc(C)o2)nc2ccccc12)C1CCS(=O)(=O)C1 (configuration not stated)	41.0%	-5.4	94.9%	-27.8%
CCc1ccc(CNC(=O)CCCN2C(=O)CCn3nc(-c4cccn4C)cc32)cc1	x	-9.3	x	x
COc1ccc(OC)c(CNC(=O)CN(c2ccc(C)cc2)S(=O)(=O)N(C)C)c1	x	-4.3	x	x
O=c1c(N2CCOCC2)c(N2CCOCC2)c1=O	36.0%	33.8	-19.4%	8.1%
COc1ccc(C(=O)NCc2ccc3c(c2)CCN3C(=O)c2cccc(C)c2)cc1OC	x	10.9	x	x
CCOC(=O)CNS(=O)(=O)c1cc(-c2nnc(Nc3ccc4c(c3)OCO4)c3ccccc23)ccc1C	2.33µM*	-65.2*	u	u
Cc1cc(C)cc(NC(=S)Nc2cccc3ccccc23)c1	55.6%	u	45.5%	u
Clc1nc(-c2cccnc2)nc2scc(-c3ccccc3)c12	11.7µM*	u	1.04µM*	u
COc1ccc(S(=O)(=O)N2CCOC2CNC(=O)C(=O)NCCc2ccc(OC)c(OC)c2)cc1C (configuration not stated)	-25.4%	-39.0	u	11.2µM*
O=C(CN1CCOCC1)N1c2ccccc2Sc2ccc(Cl)cc21	x	13.2	x	x
Cc1ccc(C)c(NC(=O)C(OC(=O)c2ccc(NC(=O)CC#N)cc2)c2ccccc2)c1 (configuration not stated)	10.4µM*	-3.3	u	-13.2%
COc1ccccc1N1CCN(C(=O)c2cnn(-c3ccc(C)c(C)c3)c2C2CCN(C(=O)OC(C)(C)C)CC2)CC1	x	0.0	x	x
Cc1nc2c(c(C)nn2C(C)(C)C)c(C)c1CCC(=O)Nc1ccc(F)cc1	x	-10.8	x	x
COc1ccc(NC(=O)c2cnc3sc(N4CCOCC4)nn3c2=O)c(OC)c1	x	15.1	x	x
Cc1ccc(-c2nn(-c3ccccc3)cc2/C=N/NC(=O)CSc2nnc(C)n2-c2ccccc2)cc1	u	38.5	-3.0%	14.1µM*
CCC(COC(=O)c1cc(OC)c(OC)c(OC)c1)(c1ccccc1)N(C)C (configuration not stated)	14.7µM*	83.8	u	u
Cc1cccc(N(C)S(=O)(=O)c2nnc(NC(=O)C3CCCCC3)s2)c1	-13.0%	-0.7	-13.1%	x
Cc1cccc2cc(CN(Cc3cccs3)C3(c4nnnn4C4CCCC4)CCCC3)c(=O)[nH]c12	12.1%	-69.8*	77.9%	15.2%
Cc1ccc(C)c2[nH]c(=O)c(C(c3nnnn3Cc3ccco3)N3CCc4ccccc4C3)cc12 (configuration not stated)	11.7µM*	18.1	6.57µM*	u
CSC(=Nc1ccccc1)N=C(SCc1ccccc1)N(C)C	x	-101.4*	x	u
COc1cc(C(=O)N(Cc2ccc(F)cc2)C2CCS(=O)(=O)C2)cc(OC)c1OC (configuration not stated)	u	24.1	8.28µM*	9.9%
COc1ccc(Cn2nnnc2CN(Cc2cc3cc(C)ccc3[nH]c2=O)C2CCCC2)cc1	u	-14.2	-16.2%	u
Cc1ccc(-c2nnc(Nc3ccc(C(=O)N(C)C)cc3)c3ccccc23)cc1S(=O)(=O)NCC1CCCO1 (configuration not stated)	2.33µM*	-19.9	u	u
CCn1cc(C(=O)O)c(=O)c2cnc(N3CCN(C(=S)Nc4ccccc4Cl)CC3)nc21	0.37µM*	36.0	0.828µM*	7.7%
SMILES	Pf growth 48h	HCMV inh	Pf growth 96h	HCV inhibitor
Cc1cccc(N2C(=O)c3cccc4c(N)ccc(c34)C2=O)c1	-20.8%	u	u	10µM*
O=C(CSc1nnc(-c2ccncc2)o1)N1CCCCCC1	26.5%	10.9	-11.2%	16.9%
O=C(Cn1c(=O)n2nc(-c3cccc(F)c3)nc2c2ccccc21)N1CCN(c2ccc(F)cc2)CC1	x	13.9	x	x
CCOCCCn1c(=N)c(S(=O)(=O)c2ccc(C)cc2)cc2c(=O)n3cccc(C)c3nc21	x	-19.0	x	x
Cc1cc(C)n(-c2ccc(C(=O)C(C#N)c3nc4ccccc4n3C)cc2)n1 (configuration not stated)	18.2%	-20.8	9.28µM*	-19.8%
COc1ccccc1CN(Cc1cc2c(C)ccc(C)c2[nH]c1=O)Cc1nnnn1Cc1ccco1	4.65µM*	56.0	x	10.3%
Cc1ccc(-c2nnc(SCC(=O)N3CCCC3)o2)cc1C	11.2%	126.0	213.7%	-3.5%
